About 83,000 compounds went through this panel and 20% of them were active in at least one assay; those are over-represented in the sample as a whole.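 For each line, cells grew in 96-well plates with the test compound present at a single concentration for 48 hours.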 The source made the active and inactive calls. The calls were made as follows: active = growth percent below 10; inactive = the rest.
What was measured:
Experiment in all cases: NCI-60 one-dose screen, 48 h (100 = growth as untreated, 0 = no growth, -100 = all killed)
Settings in all cases: 10 µM unless noted
[1] = test system: NCI-H23 lung
[2] = test system: NCI-H226 lung
[3] = test system: NCI-H322M lung
[4] = test system: HOP-62 NSCLC
[5] = test system: NCI-H460 lung
[6] = test system: HOP-92 NSCLC
[7] = test system: NCI-H522 lung
[8] = test system: A549/ATCC NSCLC
[9] = test system: 786-0 renal
[10] = test system: COLO 205 colon
[11] = test system: DU-145 prostate
[12] = test system: K-562 leukemia
[13] = test system: MALME-3M melanoma
[14] = test system: MDA-MB-231 breast
[15] = test system: RXF 393 renal
[16] = test system: SF-268 CNS
[17] = test system: SF-295 CNS
[18] = test system: SF-539 CNS
[19] = test system: UACC-257 melanoma
[20] = test system: M14 melanoma

Measured: growth

CC1Cc2c(Cl)ncnc2N(C)c2ccc(F)cc21 (stereo not given)
inactive: [1] 103% | [2] 94.5% | [3] 99.5% | [4] 93.2% | [5] 108% | [6] 65.8% | [7] 89.3% | [8] 70% | [9] 79% | [10] 92.5% | [11] 110% | [12] 99.5% | [13] 91.3% | [14] 98.9% | [15] 104% | [16] 93.8% | [17] 91.2% | [18] 97.5% | [19] 70.3% | [20] 91.5%

COc1ccc2c(c1)[n+]([O-])c(C(=O)/C=C/C=C(\Cl)c1cc(OC)c(OC)c(OC)c1)c(C)[n+]2[O-]
active: [4] -3.57%
inactive: [1] 79.7% | [2] 103% | [3] 87.5% | [5] 102% | [6] 61.3% | [7] 56.6% | [8] 98.4% | [9] 61.4% | [10] 127% | [11] 96.7% | [12] 110% | [13] 61.5% | [14] 74.9% | [15] 47.8% | [16] 47.1% | [17] 21.3% | [18] 66.8% | [19] 108% | [20] 102%

COc1ccc(-c2nc(/C=C3\SC(=NCc4ccccc4)NC3=O)c3ccccn23)cc1
active: [1] -73.4% | [2] 5.75% | [4] -50.7% | [5] -54.6% | [6] -38.2% | [7] -36% | [8] -27.3% | [9] -96.3% | [10] -69.1% | [11] -88.6% | [13] -33.1% | [14] -13.9% | [15] -86.7% | [16] -37.4% | [18] -43.4% | [19] -17% | [20] -95.7%
inactive: [3] 20.4% | [12] 18.4% | [17] 17.5%

C/C(=C(/c1ccc(Cl)cc1)c1ccc(OCCN2CCCC2)cc1)c1ccc(Cl)cc1
inactive: [1] 80.3% | [2] 107% | [3] 92.9% | [4] 104% | [5] 70.6% | [6] 69.5% | [7] 88.8% | [8] 63.4% | [9] 82.7% | [10] 48.5% | [11] 98.1% | [12] 20.3% | [13] 81.5% | [14] 94% | [15] 72% | [16] 91.5% | [17] 100% | [18] 91.8% | [19] 98.6% | [20] 75.8%

CN1CCN(c2ccc(NC(=O)c3nc4ccc5[nH]ncc5c4c4c3CCCC4)cc2C(F)(F)F)CC1
inactive: [1] 90.2% | [2] 80% | [3] 86.3% | [4] 72.2% | [6] 49.2% | [7] 76.7% | [8] 60.2% | [9] 34.3% | [10] 59.3% | [13] 33.1% | [14] 45.8% | [15] 72.3% | [16] 78% | [17] 97.9% | [18] 89.6% | [19] 98.7% | [20] 79.5%
active: [5] -55.4% | [11] -27.9% | [12] 7.04%

C=CCn1c(SCC(=O)Nc2ccc(C(=O)/C=C/c3ccc(Cl)cc3)cc2)nnc1-c1cc(-c2ccc(S(N)(=O)=O)cc2)nc2ccccc12
inactive: [1] 99.3% | [2] 89.6% | [3] 99.7% | [4] 91.8% | [5] 103% | [6] 91.4% | [7] 98.3% | [8] 92.6% | [9] 83.1% | [10] 103% | [11] 104% | [12] 71.1% | [13] 93.3% | [14] 90% | [15] 80.2% | [16] 74.8% | [17] 97.5% | [18] 87% | [19] 99.8% | [20] 92.2%

CCCCCCCCn1ccc2cc(NC(=O)Cn3cc(CN4CCCCC4)nn3)ccc21
active: [5] -50.6% | [9] -68.5% | [10] -80% | [12] -13.5% | [13] -88.3% | [14] -37.1% | [15] -72% | [17] -66.5% | [18] -42.3% | [19] -49.5% | [20] -79.8%
inactive: [1] 75% | [2] 79.4% | [3] 17.6% | [4] 58.6% | [6] 38.1% | [7] 10.3% | [8] 25.2% | [11] 52.2% | [16] 21.3%

N#Cc1c(N)nnn1Cc1cc(=O)oc2c1ccc1ccccc12
inactive: [1] 93.2% | [2] 83.9% | [3] 102% | [4] 101% | [5] 101% | [6] 87.8% | [7] 78.1% | [8] 91.1% | [9] 102% | [10] 112% | [11] 105% | [12] 93.6% | [13] 103% | [14] 86.7% | [15] 104% | [16] 98% | [17] 109% | [18] 113% | [19] 97.7% | [20] 101%

O=C1c2cccnc2C(=O)c2c1c(C(=O)NCCCN1CCCCC1)c1ccccn21
active: [1] -36.1% | [2] -39.8% | [3] -35.9% | [4] -37.5% | [5] -69.9% | [6] -30.5% | [7] -51% | [8] -42.9% | [9] 5.99% | [10] -82.2% | [11] -94.4% | [12] -25.4% | [13] -92.6% | [14] -3.12% | [15] -39.5% | [16] -13% | [17] -13.6% | [18] -61.2% | [19] -82.8% | [20] -88.1%

O=[N+]([O-])c1ccc(-c2nc(N3CCOCC3)c3c4c(sc3n2)CCCC4)cc1
inactive: [1] 88.8% | [2] 85% | [3] 96.3% | [4] 82.4% | [5] 107% | [6] 111% | [7] 79.3% | [8] 95.7% | [9] 93% | [10] 90.9% | [11] 113% | [12] 99.6% | [13] 89.2% | [14] 81% | [15] 104% | [16] 94.8% | [17] 87.4% | [18] 102% | [19] 92.7% | [20] 85.6%

C/C(Nc1ccc(Cl)c(Cl)c1)=C1\CCOC1=O
inactive: [1] 93.3% | [2] 90.4% | [3] 101% | [4] 80.3% | [5] 92.5% | [6] 75.6% | [7] 58% | [8] 88.6% | [9] 81.7% | [10] 134% | [11] 106% | [12] 86.8% | [13] 109% | [14] 95% | [15] 92.2% | [16] 106% | [17] 86.7% | [18] 98.5% | [19] 98.3% | [20] 81.3%

O=C(OCc1ccc2cccc(O)c2n1)N1CCN(C(=O)c2cc3cc(F)ccc3[nH]2)CC1
inactive: [2] 56.9% | [3] 60% | [17] 54.7%
active: [1] -22.8% | [4] -29.7% | [5] -47.6% | [6] -75.9% | [7] -63.2% | [8] -56.2% | [9] -87.1% | [10] -77.4% | [11] -83.9% | [12] 1.96% | [13] -93.2% | [14] -81.6% | [15] -93.1% | [16] -73.4% | [18] -98.3% | [19] -41.4% | [20] -77.7%

Oc1c(Cl)cc(Cl)cc1/C=N/Nc1nnc(N/N=C/c2cc(Cl)cc(Cl)c2O)c2ccccc12
active: [1] -20.6% | [2] -37.5% | [5] 0.0293% | [9] -22.2% | [10] 8.23% | [12] 9.41% | [15] -16.3% | [16] 6.61% | [17] -1.51% | [18] -17.7% | [20] 5.83%
inactive: [3] 21% | [4] 20.6% | [6] 13.9% | [7] 14.1% | [8] 22.8% | [11] 21.8% | [13] 10.4% | [14] 21.3% | [19] 38.5%

O=C(c1cc2ccccc2o1)c1nn(-c2ccccc2)/c(=N/N=Cc2cn(-c3ccccc3)nc2-c2cc3ccccc3oc2=O)s1
inactive: [1] 99.4% | [2] 99.4% | [3] 92% | [4] 97.6% | [5] 106% | [6] 73.2% | [7] 88% | [8] 106% | [9] 103% | [10] 117% | [11] 103% | [12] 78.2% | [13] 98.9% | [14] 86.2% | [15] 107% | [16] 96.8% | [17] 104% | [18] 98.4% | [19] 103% | [20] 97.8%

From PubChem BioAssay (NCI)
